Only some compounds are listed: those with a hit (about 5.5% of all), similar ones and a draw of the others.
Sfp PPTase inh – inhibitors of Bacillus subtilis Sfp phosphopantetheinyl transferase. Biochemical Sfp PPTase activity, qHTS. Potency, µM, most hits filed as inhibitors. 310,000 compounds, 3.5% hits. AID 1490. Q9F4F7;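 note: the enzyme is Sfp with the accession as filed and its product quenches rhodamine fluorescence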
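Fluorescence-quenching assay with 15 nM Sfp, 5 uM rhodamine-CoA and 12.5 uM BHQ-2-labelled ybbR peptide in pH 7.6 Hepes/MgCl2 buffer. Enzyme was pre-incubated with compound for 15 min at room temperature. Rate was taken from the 30-min fluorescence change (525/598 nm).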
ELG1 repair inh – blocks ELG1-dependent DNA repair in HEK293T cells | HEK293T ELG1-luciferase reporter, luminescence, 16 h; DNA damage induced by 5-fluorouridine | Potency, µM (series often up to 46.1 µM), most hits filed as inhibitors | 330,000 compounds, 2.3% hits; note: nearly all actives have a fitted effect of over 55% in size
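Reporter activity after DNA damage by 5-fluorouridine is monitored. Compound-treated cells incubate 16 hr at 37 °C, then ONE-Glo is added for 30 min before luminescence reading.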
Giardia killer – kills Giardia lamblia; Giardia lamblia trophozoite viability; activity change, % at 7.66 µM, hits read low; 340,000 compounds, 0.15% hits; AID 540267; in the data active = activity change below about -80%; inconclusive = between about -30% and that limit;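 note: parasites exposed to compound for two days anaerobically before the ATP read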
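Luminescent ATP signal served as the viability read-out, measured 15-30 min after adding ATP detection reagent to trophozoites that had been incubated with compounds for 48 hrs at 37 deg C anaerobically at 100 cells/well.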
Coupling enz – coupling enzyme interference in Giardia aldolase counter-screen | coupling enzyme system counterscreen, AmpLite Red fluorescence | 290,000 compounds, 0.67% hits | activity change, negative = inhibition, % at 58.2 µM, hits read low; in the data active = activity change below about -30%
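Coupling enzymes only (glyceraldehyde-3-phosphate) + compound, at 57.5 uM final, 10 min RT; add substrate/coupling/AmpLite Red mix, 20 min RT; fluorescence ex 525/em 598 nm. Actives flag coupling-system interference.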
Hits are given with their value; - = inactive; ? = inconclusive; . = not tested or not shown; ! = not active in a repeat. Unless noted, calls come from the whole dose curve; as a rule, active = well fitted curve in the direction sought with a large enough effect; inconclusive = small, poorly fitted or top-dose-only effect, or another doubt; inactive = no such curve, though single readings can be large; an effect the other way counts as inactive or inconclusive.

SMILES | Sfp PPTase inh | ELG1 repair inh | Giardia killer | Coupling enz
O=c1[nH]c(=O)n(-c2ccccc2)c(O)c1/C=C1/C(c2ccccc2)=Nc2ccccc21 | - | - | - | -
CC(C)CCn1c(N2CCN(c3cccc(Cl)c3)CC2)nc2c1c(=O)[nH]c(=O)n2C | - | 15µM | - | -
Clc1ccc(CNCCc2ccc3c(c2)OCO3)cc1 | ? | - | - | -
Cc1ccc(NC(=O)COC(=O)/C=C/c2ccco2)cc1S(=O)(=O)N(C)C | 44.7µM | - | - | -
CC/C(=C(\c1ccc(O)cc1)c1ccc(OCCN(C)C)cc1)c1ccccc1 | 40µM | . | - | -
CN(C)C1C(=O)C(C(N)=O)=C(O)[C@@]2(O)C(=O)C3=C(O)c4c(O)cccc4[C@](C)(O)C3C(O)C12 (stereo partly specified) | - | . | . | -
S=C(S)N1CCCC1 | 5.62µM | - | - | -
O=C(O)c1ccccc1SSc1ccccc1C(=O)O | ? | - | - | -
Cc1cccc(N2C(=O)NC(=O)/C(=C\c3ccc(N4CCOCC4)cc3)C2=O)c1 | 25µM | - | - | -
COc1ccccc1NS(=O)(=O)c1cc(NC(=O)c2ccc(Cl)nc2)ccc1N1CCCC1 | . | 16µM | - | .
O=C(OCCN1CCCCC1)C(O)(c1ccccc1)c1ccccc1 | - | . | . | .
CC(=O)OC1CC[C@]2(C#N)[C@H]3CC[C@]4(C)[C@H](C5C=CC(=O)O5)CCC4(O)C3CCC2(O)C1 (stereo partly specified) | - | 15µM | - | -
COC(=O)N1CCC2(CCN(CC(C)C)CC2)CC1 | - | . | . | -
CN1C(=O)C(=Cc2ccc(N3CCOCC3)c([N+](=O)[O-])c2)C(=O)N(C)C1=O | 22µM | - | . | -
O=C1NC(=O)[C@]2(Cc3ccccc3N3CCN(c4ccccc4)CC32)C(=O)N1Cc1ccccc1 (stereo partly specified) | - | ? | - | -
CN(N)N=Nc1nc2c([nH]1)c(=O)n(C)c(=O)n2C | 18µM | - | - | -
COC1CC(OC2CCC3(C)C(CCC4C3CCC3(C)C(C5=CC(=O)OC5)C(OC(C)=O)CC43O)C2)OC(C)C1OC1OC(COC2OC(CO)C(O)C(O)C2O)C(O)C(O)C1O (stereo unspecified) | - | 2.9µM | . | -
CCCN1CCO[C@@H]2c3cc(O)ccc3OC[C@@H]21 | 56.2µM | . | . | -
Cc1cccn2c(=O)c3c(nc12)N1CCC(Cc2ccccc2)CC1C1(C3)C(=O)N(C)C(=O)N(C)C1=O (stereo unspecified) | 32µM | ? | - | -
CCC1(c2ccccc2)C(=O)NC(=O)N(C(=O)c2ccccc2)C1=O (stereo unspecified) | - | . | . | .
CCn1c(O)c(C=Nc2ccc(N3CCOCC3)cc2)c(=O)n(CC)c1=S | - | - | - | -
CC(C)C[C@H]1C(=O)N2CCCC2[C@]2(O)O[C@](NC(=O)[C@@H]3C=C4c5cccc6[nH]cc(c56)CC4N(C)C3)(C(C)C)C(=O)N12 (stereo partly specified) | - | - | - | -38
Cc1ccc(-n2c(-c3nn(C)c(C)c3Cl)n[nH]c2=S)cc1 | 56µM | ? | - | -
Ic1c(C2=CCCCC2)[se]c2ccccc12 | - | . | . | -
CC/C=C\C/C=C\C/C=C\C/C=C\C/C=C\CCCC(N)=O | - | . | . | -
COc1cc(OC)cc(C(=O)Nc2ccc(Br)cc2C(=O)c2ccccc2)c1 | 35µM | - | - | -
CC1(C)S[C@H]2[C@@H](N)C(=O)N2[C@H]1C(=O)O | 56µM | . | . | -
CN1C(=O)C(=Cc2cccnc2)C(=O)N(C)C1=O | 40µM | - | - | -
CC(C)C[C@H]1C(=O)N2CCC[C@@H]2[C@]2(O)O[C@](NC(=O)[C@@H]3C=C4c5cccc6[nH]c(Br)c(c56)C[C@H]4N(C)C3)(C(C)C)C(=O)N12 | - | . | . | -

Compound activity from PubChem.
